± gives the standard deviation. In all, about 3,700 sequences were measured (“pre-steady-state target cleavage rate”: median about 0.02, highest 2% from about 0.23 on). This excerpt belongs to a sample that is enriched for the highest values.

The assay relates to MILI (PIWIL2) piRISC loaded with Kctd7 piRNA (26 nt). Put plainly: pre-steady-state target cleavage rate (min^-1); MIWI and MILI are mouse PIWI proteins and EfPiwi is from a freshwater sponge; tags in brackets are library labels; higher = faster piRNA-guided slicing of the target. Conditions: guide: Kctd7 piRNA 5'p-UGUUAAUCUCUCAGAGAAGGUGACAG; auxiliary factor: 500 nM mouse GTSF1. As for the experimental part:
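Cleave-'n-Seq: a library of target RNAs (target site embedded in constant flanks, ACAGCATTCCGCGTTAGTGATATCCG... 5' flank; DNA-blocked outside the site) at 0.1 nM was incubated with 1 nM active mouse MILI or MIWI piRISC (synthetic 5'-monophosphorylated piRNA guide) with or without 500 nM mouse GTSF1 at 33 °C for 1 min to 16 h. Uncleaved targets were sequenced and normalised to non-target controls, and the pooled three trials were fitted to a burst-and-steady-state model to give the pre-steady-state cleavage rate (min^-1; k3 is constrained to at most 1e-4). Sequence is the target site only; target names encode pairing extent (gX:gY) and contiguous / 1-mismatch / 2-mismatch / bulge geometry. Fits with R² ≤ 0 are excluded.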
Take UAGUCUGUCACCUUCUCUCAGAGAUUAACA: the “pre-steady-state target cleavage rate” value turned out to be 0.064 ± 0.0081.

With “UAGUGAGUCACCUUCUCUGAGAGAUUAACU [g2:g24:cont:t1U]”, the “pre-steady-state target cleavage rate” value was 0.288 ± 0.038.

With UAGUCUGUCACCUUCUCUGAGAGAUUGAACA, the “pre-steady-state target cleavage rate” value amounted to 0.214 ± 0.029.

As for UAGUGUGUCACCUGCUCUGAGAGAUUAACA, the “pre-steady-state target cleavage rate” value stood at 0.157 ± 0.012.

Turning to UAGUGACAGACCUUCUCUGAGACGAUUAACA, the “pre-steady-state target cleavage rate” value was found to be 0.0176 ± 0.0081.

As for UAGUGAGUCACCUUCUCUGCGAGAUUAACA, the “pre-steady-state target cleavage rate” value worked out at 0.0952 ± 0.015.

Regarding UAGUCUGUCACCUUGCUCUGAGAGAUUAACA, the “pre-steady-state target cleavage rate” value amounted to 0.299 ± 0.059.

In the case of UAGUGACACUCCUUCUCUGAGUGAUUAACA, the “pre-steady-state target cleavage rate” value amounted to 0.00415 ± 0.0032.

As to UAGUGUGUCACCUUCUCUCUGAGAUUAACA, the “pre-steady-state target cleavage rate” value is 0.0138 ± 0.004.

On to UAGUGACAGUCCUUGUGUGAGAGAUUAACA, for which the “pre-steady-state target cleavage rate” value turned out to be 0.0291 ± 0.0078.

Turning to UAGUGUGUCACCUUGUCUGAGAGAUUAACA, the “pre-steady-state target cleavage rate” value came out at 0.134 ± 0.021.

Regarding UAGUCUGUCACCUUCUCUGAGAGUAUAACA, the “pre-steady-state target cleavage rate” value was 0.122 ± 0.022.

On to UAGUGUGUCACCUUCUGUGAGAGUUUAACA, for which the “pre-steady-state target cleavage rate” value amounted to 0.0964 ± 0.027.

Turning to UAGUCUGUCACCAUCUCUGAGAGAUUUACA, the “pre-steady-state target cleavage rate” value is 0.124 ± 0.018.

Consider UAGUGACAGACCUUGUCUGAGAGAUUAACA, for which the “pre-steady-state target cleavage rate” value came out at 0.0481 ± 0.0096.

Turning to UAGUGACAGUCCUUCUCUGAGAGAUUACCA, the “pre-steady-state target cleavage rate” value stood at 0.00831 ± 0.0032.

With UAGUGACAGUCCUUCUCUGAGGAGAUUAACA, the “pre-steady-state target cleavage rate” value came out at 0.00431 ± 0.0026.

Regarding UAGUGACAGUGCUUCUCCGAGAGAUUAACA, the “pre-steady-state target cleavage rate” value is 0.0082 ± 0.0034.

For the sequence UAGUGACACACCUUCUCUCAGACAUUAACA, the “pre-steady-state target cleavage rate” value stood at 0.0383 ± 0.011.

Consider UAGUGACAGUGCUUCUCUGAGAGAUUAUCA, for which the “pre-steady-state target cleavage rate” value is 0.00765 ± 0.0025.

For the sequence UAGUCUGUCACCUUCUCUGAGAGCUUAACA, the “pre-steady-state target cleavage rate” value is 0.148 ± 0.016.

As for UAGUGUGUCACCUUCUCUGAGAGAUGUAACA, the “pre-steady-state target cleavage rate” value is 0.159 ± 0.029.

Regarding UAGUGUGUCACCUUCUCUGAGAGAGUUAACA, the “pre-steady-state target cleavage rate” value was found to be 0.259 ± 0.046.

As to UAGUGAGUCACCUUCUCGAGAGAUUAACA, the “pre-steady-state target cleavage rate” value came out at 0.0598 ± 0.015.

Turning to UAGUGAGUCACCAUCUCUGACAGAUUAACA, the “pre-steady-state target cleavage rate” value worked out at 0.0409 ± 0.0068.

Consider UAGUGAGUCACCUUCCUGAGAGAUUAACA, for which the “pre-steady-state target cleavage rate” value came to 0.119 ± 0.038.

Regarding UAGUGUCUCACCUUCUCUGAGAGAUUUACA, the “pre-steady-state target cleavage rate” value stood at 0.196 ± 0.043.

With UAGUGACUCACCUUCUCUGAGAGAUUUUCA, the “pre-steady-state target cleavage rate” value stood at 0.0728 ± 0.019.

With UAGUGAGAUCACCUUCUCUGAGAGAUUAACA, the “pre-steady-state target cleavage rate” value worked out at 0.178 ± 0.015.

As to “UAGUGAGUCACCUUCUCUGAGAGAUUAACG [g2:g24:cont:t1G]”, the “pre-steady-state target cleavage rate” value amounted to 0.284 ± 0.021.

For the sequence UAGUGAGUCACGUUCUCUGUGAGAUUAACA, the “pre-steady-state target cleavage rate” value is 0.0376 ± 0.0033.

Turning to UAGUGAGUCACCUUGUCUGAGAGAUUUUGA, the “pre-steady-state target cleavage rate” value came to 0.0161 ± 0.0098.

For the sequence UAGUGACUCACCUUCUCUGAGAGAUUCAACA, the “pre-steady-state target cleavage rate” value came out at 0.221 ± 0.035.

On to UAGUGACAGACCUUAUCUGAGAGAUUAACA, for which the “pre-steady-state target cleavage rate” value worked out at 0.0894 ± 0.017.

As for UAGUCUCUCACCUUCUCUGAGAGUUUAACA, the “pre-steady-state target cleavage rate” value came to 0.183 ± 0.024.

In the case of UAGUCUGUCACCUUCUCUGAGAGGAUUAACA, the “pre-steady-state target cleavage rate” value is 0.174 ± 0.019.

Consider UAGUGACUCACCUUCUGUGACAGAUUAACA, for which the “pre-steady-state target cleavage rate” value amounted to 0.0678 ± 0.011.

Consider UAGUGUGUCACCUUCUCUGAGAGAUUUACA, for which the “pre-steady-state target cleavage rate” value was 0.266 ± 0.047.

In the case of UAGUGACAGUCCGUCUCUGAGAGAUUAACA, the “pre-steady-state target cleavage rate” value was 0.0557 ± 0.0066.

Turning to UAGUGAGUCACCUUGCUCUGAGAGAUUAACA, the “pre-steady-state target cleavage rate” value is 0.351 ± 0.077.

As for UAGUCUGUCACCUUCUCUGAGAGAUUUUCA, the “pre-steady-state target cleavage rate” value was found to be 0.12 ± 0.031.

Turning to “UAGUGACACACCUUCUCUGAGAGAUUAACA [g2:g22:cont:t1A]”, the “pre-steady-state target cleavage rate” value is 0.178 ± 0.01.

In the case of UAGUGUGUCACCUUCUCCGAGAGAUUAACA, the “pre-steady-state target cleavage rate” value was 0.373 ± 0.1.

Take UAGUCUGUCACCUUCUUGAGAGAUUAACA: the “pre-steady-state target cleavage rate” value amounted to 0.07 ± 0.023.

As for UAGUGAGUGACCUUCUCUGAGACAUUAACA, the “pre-steady-state target cleavage rate” value stood at 0.0267 ± 0.0076.

As for UAGUGUGUCACCUUCUCUGAAAGAUUAACA, the “pre-steady-state target cleavage rate” value amounted to 0.0569 ± 0.011.

On to UAGUCUGUCACCUUCUCUGAGAGAUUUUGA, for which the “pre-steady-state target cleavage rate” value came to 0.0133 ± 0.0061.

On to UAGUGAGUCACCCUUCUCUGAGAGAUUAACA, for which the “pre-steady-state target cleavage rate” value turned out to be 0.19 ± 0.02.

As to UAGUGAGUCACCUUCACUGACAGAUUAACA, the “pre-steady-state target cleavage rate” value turned out to be 0.0411 ± 0.013.

As to UAGUGACUCACCUUCUCUGAGAGAUUAAACA, the “pre-steady-state target cleavage rate” value came to 0.251 ± 0.035.

Regarding UAGUGUGUCACCUUCUCUGAGAGAUUACCA, the “pre-steady-state target cleavage rate” value turned out to be 0.197 ± 0.037.

For the sequence UAGUGUGAUCACCUUCUCUGAGAGAUUAACA, the “pre-steady-state target cleavage rate” value stood at 0.24 ± 0.018.

Take UAGUCUGUCACCUUCUCUCUGAGAUUAACA: the “pre-steady-state target cleavage rate” value worked out at 0.00967 ± 0.0028.

As for UAGUGACUCACCUUCUCUGAGAGCUUAACA, the “pre-steady-state target cleavage rate” value was 0.156 ± 0.022.

Turning to UAGUCUGUCACCUUCUCUGAGAGAGUUAACA, the “pre-steady-state target cleavage rate” value worked out at 0.297 ± 0.035.

In the case of UAGUGACUCACCUUCUCUGAGAGUUAAACA, the “pre-steady-state target cleavage rate” value was found to be 0.0666 ± 0.014.

As for UAGUGUGUCACCUUCUCUGAGAGAUUACA, the “pre-steady-state target cleavage rate” value stood at 0.122 ± 0.036.

UAGUGAGUCACCUUCUCUGAGAGUUUAACA: the “pre-steady-state target cleavage rate” value turned out to be 0.277 ± 0.061.

As for UAGUGUCUCACCUUCUCUGAGAGUUUAACA, the “pre-steady-state target cleavage rate” value worked out at 0.286 ± 0.038.

As to UAGUGUGUCACCUUCUCUGAGAGAUUAAA, the “pre-steady-state target cleavage rate” value worked out at 0.234 ± 0.064.

UAGUGUGUCUCCUUCUCUGAGACAUUAACA: the “pre-steady-state target cleavage rate” value is 0.00482 ± 0.0038.

Turning to UAGUGAGUCACCUUCUUCUGAGAGAUUAACA, the “pre-steady-state target cleavage rate” value was 0.0918 ± 0.028.

UAGUCUGUCAACCUUCUCUGAGAGAUUAACA: the “pre-steady-state target cleavage rate” value was 0.0716 ± 0.011.

On to UAGUCUGUCACCAUCACUGAGAGAUUAACA, for which the “pre-steady-state target cleavage rate” value was determined as 0.11 ± 0.0083.

Consider UAGUGACUCACCUUCUCUGAGAGAGUUAACA, for which the “pre-steady-state target cleavage rate” value came out at 0.118 ± 0.017.

Consider UAGUGAGUCACCUUCUCUGAGAGAUUACA, for which the “pre-steady-state target cleavage rate” value is 0.153 ± 0.033.

For UAGUGUGUCACCUUCUCUGAGAAUUAACA, the “pre-steady-state target cleavage rate” value was 0.0848 ± 0.036.

Take UAGUGACACACCAACUCUGAGAGAUUAAGA: the “pre-steady-state target cleavage rate” value was determined as 0.018 ± 0.0037.

Consider UAGUGACUCACCUUCUCUGAGAGAUUAUGA, for which the “pre-steady-state target cleavage rate” value stood at 0.0729 ± 0.012.

For UAGUGACACACCUUCAGUGAGAGAUUAACA, the “pre-steady-state target cleavage rate” value was determined as 0.0881 ± 0.016.

As to UAGUGUGACACCAUCUCUGAGAGAUUAACA, the “pre-steady-state target cleavage rate” value amounted to 0.137 ± 0.011.
